From PubChem BioAssay (NCI)
This is part of a sample that, as a whole, favours compounds with a hit. Of some 83,000 tested, about 20% had one in any assay.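 Treatment: one concentration, 48 hours, 96-well format. Scoring: percent growth, with anything below 10 considered active.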 A number with no mark means an inactive call. Active and inactive are the calls of the source.

Tests used:
Assay in all cases: NCI-60 one-dose screen, 48 h (100 = growth as untreated, 0 = no growth, -100 = all killed)
Settings in all cases: 10 µM unless noted
HCT-15 colon = tested on: HCT-15 colon
HT29 colon = tested on: HT29 colon
SNB-75 CNS = tested on: SNB-75 CNS
SNB-19 CNS = tested on: SNB-19 CNS
U251 CNS = tested on: U251 CNS
PC-3 prostate = tested on: PC-3 prostate
SK-MEL-5 melanoma = tested on: SK-MEL-5 melanoma
UACC-62 melanoma = tested on: UACC-62 melanoma
LOX IMVI melanoma = tested on: LOX IMVI melanoma
SK-MEL-2 melanoma = tested on: SK-MEL-2 melanoma
EKVX NSCLC = tested on: EKVX NSCLC
SN12C renal = tested on: SN12C renal
UO-31 renal = tested on: UO-31 renal
TK-10 renal = tested on: TK-10 renal
ACHN renal = tested on: ACHN renal
CAKI-1 renal = tested on: CAKI-1 renal
A498 renal = tested on: A498 renal
CCRF-CEM leukemia = tested on: CCRF-CEM leukemia
MOLT-4 leukemia = tested on: MOLT-4 leukemia
SK-MEL-28 melanoma = tested on: SK-MEL-28 melanoma

Compound | growth (HCT-15 colon) | growth (HT29 colon) | growth (SNB-75 CNS) | growth (SNB-19 CNS) | growth (U251 CNS) | growth (PC-3 prostate) | growth (SK-MEL-5 melanoma) | growth (UACC-62 melanoma) | growth (LOX IMVI melanoma) | growth (SK-MEL-2 melanoma) | growth (EKVX NSCLC) | growth (SN12C renal) | growth (UO-31 renal) | growth (TK-10 renal) | growth (ACHN renal) | growth (CAKI-1 renal) | growth (A498 renal) | growth (CCRF-CEM leukemia) | growth (MOLT-4 leukemia) | growth (SK-MEL-28 melanoma) [%]
NS(=O)(=O)c1ccc(Nc2cc(-c3ccccc3)nc(SCC(=O)c3ccccc3)n2)cc1 | 99.4% | 106% | 91.6% | 91.7% | 100% | 98.4% | 98.6% | 91.1% | 97.8% | 105% | 97.9% | 96% | 86% | 129% | 105% | 90% | 94.9% | 98.3% | 105% | –
COc1ccc(/C=C/C(=O)c2cc(S(N)(=O)=O)c(OC)cc2OC)cc1 | 42.6% | 102% | 71.4% | 81% | 68.7% | 42.9% | – | 76.8% | 52.2% | – | 92.1% | 61.1% | 72.4% | 92.9% | 81.1% | 63.5% | – | 55.7% | 71.1% | 40.9
Cc1cc(C)cc(C(=O)Nc2cccc(C#Cc3cccc4[nH]nc(N)c34)c2)c1 | 33.8% | 41.7% | 40.3% | 99.5% | 72.2% | 33.6% | – | 60.5% | 43.2% | – | 89.3% | 71.5% | 62.2% | 92.9% | 56.2% | 55.3% | – | 30.5% | 27% | 72
O=C(Cn1cc(-c2ccccc2)nn1)Nc1nc(-c2ccc(Cl)cc2)cs1 | 94.4% | 102% | 103% | 94.7% | 105% | 101% | 94.5% | 76.1% | 101% | 103% | 98% | 96.2% | 91% | 76.1% | 112% | 107% | 80.7% | 103% | 97.8% | –
Cc1cc(-c2ccc(Cl)cc2)n(Cc2nnc(SCC(=O)Nc3ccc(S(N)(=O)=O)cc3)n2-c2ccc([N+](=O)[O-])cc2)n1 | 68.3% | 90.9% | 129% | 84.6% | 88.4% | 56.5% | 95.9% | 77.4% | 88.4% | 87% | 75.1% | 82% | 64% | 105% | 79.1% | 71.2% | 84.5% | 79.8% | 54.4% | –
NS(=O)(=O)c1ccc(Nc2nc(N/N=C/c3ccccn3)nc(Nc3ccccc3)n2)cc1 | 17.6% | 6.29% (active) | -25.4% (active) | 9.62% (active) | -55.2% (active) | -7.87% (active) | -84.8% (active) | -49.3% (active) | -43.7% (active) | -82% (active) | 13.3% | 2.73% (active) | 17.4% | 2.56% (active) | 17.5% | -25.3% (active) | -67.6% (active) | 5.99% (active) | 3.13% (active) | –
COc1c(N2CC3CCCNC3C2)c(F)cc2c(=O)c(C(=O)N/N=C/c3c[nH]c4ccccc34)cn(C3CC3)c12 (stereo not given) | 57.4% | 50.5% | 99.5% | 103% | 99.2% | 76.9% | 95.3% | 103% | 90.2% | 110% | 105% | 95.7% | 77.2% | 137% | 99.8% | 98.7% | 118% | 71.2% | 74.1% | –
Nc1nc(Nc2ccccc2SSc2ccccc2Nc2nc(N)nc(-c3ccc4ccccc4c3)n2)nc(-c2ccc3ccccc3c2)n1 | 66.9% | 102% | 45.9% | 92.9% | 45.7% | 45.5% | 92.3% | 85% | -70.7% (active) | 99.4% | – | 70% | -19.1% (active) | 117% | 69.5% | 35% | 94% | – | 62.5% | –
O=C1/C(=C/C=C/c2ccco2)SC(=S)N1c1ccccc1 | 56.9% | 83.6% | 101% | 86.3% | 49.8% | 71.3% | – | 70.7% | 26% | – | 81.2% | 79.1% | 42.9% | 95.5% | 67.3% | 86.8% | – | 41.3% | 60.2% | 79.9
Cc1cc(C)c2sc(=O)n(Cc3nnc(SCCC(=O)O)o3)c2n1 | 99.6% | 110% | 103% | 95.4% | 102% | 92.7% | – | 95.5% | 99.2% | – | 102% | 97.8% | 91.8% | 103% | 103% | 89.5% | – | 56.6% | 90.6% | 101
CS(=O)(=O)c1ccc(-c2nn(-c3ccccc3)cc2/C=N/NC(=O)c2nc(N)n[nH]2)cc1 | 88.9% | 101% | 103% | 101% | 101% | 100% | 98.6% | 90.8% | 84.7% | 108% | – | 94.7% | 96.8% | 110% | 93.7% | 96.6% | 101% | 43.7% | 67.1% | –
CNCc1cccc2c1OCCCCCCC(C)(O)CC(C)(C)S(=O)(=O)c1ccc(cc1)-c1cnc(N)c(n1)C(=O)N2 (stereo not given) | -20.6% (active) | -8.67% (active) | 84% | 33% | -70.9% (active) | – | – | 1.85% (active) | -59.4% (active) | – | 62.7% | 16.6% | 23.7% | 65.4% | 10% (active) | 17.6% | – | 4.37% (active) | 2.61% (active) | –
O=C(NNc1nc2cc(F)ccc2n2cccc12)c1ccncn1 | 25.8% | 28.3% | -2.99% (active) | 25.1% | – | 35.6% | -22.1% (active) | 4.91% (active) | 7.82% (active) | 26.4% | 11.2% | 21.3% | 18.6% | 31.7% | 13.3% | 16.5% | 14.6% | 8.88% (active) | 11.7% | 23.5
Cc1ccc(-c2nnc(SCc3ccc(O)c4ncccc34)n2-c2ccccc2)cc1 | 6.13% (active) | 36% | -5.25% (active) | 9.09% (active) | -2.5% (active) | – | -28.2% (active) | -27.7% (active) | 3.35% (active) | -0.952% (active) | 10.7% | 15.1% | -12.8% (active) | 7.85% (active) | 8.47% (active) | 9.59% (active) | 26% | 8.76% (active) | 8.15% (active) | 23
Cc1ccc2c(c1)C13C(=C2Br)CCCN1C(=O)c1ccccc13 (stereo not given) | 73% | 98.9% | 89.9% | 89.2% | 97.5% | – | 88% | 67.4% | 103% | 100% | 91.3% | 92.5% | 76.5% | 99.9% | 95.5% | 75.8% | 92.4% | 79.7% | 79.8% | 92.5
Oc1cccc2ccc(-c3nnc(SCc4ccc(O)c5ncccc45)n3-c3ccccc3)nc12 | 16.5% | 81.3% | 9.14% (active) | 9.4% (active) | 8.21% (active) | – | -31.1% (active) | -4.13% (active) | 5.48% (active) | – | 15.3% | 20% | -22.8% (active) | 14.2% | 7.49% (active) | 18.1% | 31.5% | 11.6% | 12.2% | 22
N#Cc1cnc2ccc(-c3cnc4[nH]ncc4c3)cc2c1N1CCc2cc(F)c(Cl)cc21 | 3.32% (active) | 2.58% (active) | -9.27% (active) | 14.2% | 20.5% | – | -37.2% (active) | -18.5% (active) | -9.51% (active) | -5.98% (active) | -1.26% (active) | 9.07% (active) | -8.85% (active) | 13.1% | 12.5% | 15.1% | -53.7% (active) | – | 4.01% (active) | –
